Reference: publication PMC8222333, “AsCas12a ultra nuclease facilitates the rapid generation of therapeutic cell medicines”
Residue numbers refer to the chain shown, from its start.

B1: CGTA (dsDNA)
DNA 1: GCTATCTAGTGCTCAGTACGCACTGCGTAAGGAAACTTCTGGCAGGACCAGGTCATGAGATCGGAAGAGCACACGTCTGAACTCCAGTCA
DNA 2: TGACTGGAGTTCAGACGTGTGCTCTTCCGATCTCATGACCTGGTCCTGCCAGAAGTTTCCTTACGCAGTGCGTACTGAGCACTAGATAGC
RNA: AAUUUCUACUCUUGUAGAUAGGAAACUUCUGGCAGGACC
B2: CTCA (dsDNA)
DNA 1: B1 DNA 1 with G27T, T28C
DNA 2: B1 DNA 2 with A63G, C64A
RNA: B1 RNA
B3: GATT (dsDNA)
DNA 1: B1 DNA 1 with C26G, G27A, A29T
DNA 2: B1 DNA 2 with T62A, C64T, G65C
RNA: B1 RNA
B4: GATA (dsDNA)
DNA 1: B1 DNA 1 with C26G, G27A
DNA 2: B1 DNA 2 with C64T, G65C
RNA: B1 RNA
B5: GCTC (dsDNA)
DNA 1: B1 DNA 1 with C26G, G27C, A29C
DNA 2: B1 DNA 2 with T62G, C64G, G65C
RNA: B1 RNA
B6: CTCC (dsDNA)
DNA 1: B1 DNA 1 with G27T, T28C, A29C
DNA 2: B1 DNA 2 with T62G, A63G, C64A
RNA: B1 RNA
B7: GCGA (dsDNA)
DNA 1: B1 DNA 1 with C26G, G27C, T28G
DNA 2: B1 DNA 2 with A63C, C64G, G65C
RNA: B1 RNA
B8: CTAA (dsDNA)
DNA 1: B1 DNA 1 with G27T, T28A
DNA 2: B1 DNA 2 with A63T, C64A
RNA: B1 RNA
B9: GCTG (dsDNA)
DNA 1: B1 DNA 1 with C26G, G27C, A29G
DNA 2: B1 DNA 2 with T62C, C64G, G65C
RNA: B1 RNA
B10: GCTA (dsDNA)
DNA 1: B1 DNA 1 with C26G, G27C
DNA 2: B1 DNA 2 with C64G, G65C
RNA: B1 RNA
B11: CGTG (dsDNA)
DNA 1: B1 DNA 1 with A29G
DNA 2: B1 DNA 2 with T62C
RNA: B1 RNA
B12: CTGA (dsDNA)
DNA 1: B1 DNA 1 with G27T, T28G
DNA 2: B1 DNA 2 with A63C, C64A
RNA: B1 RNA
B13: CGTC (dsDNA)
DNA 1: B1 DNA 1 with A29C
DNA 2: B1 DNA 2 with T62G
RNA: B1 RNA
B14: GATG (dsDNA)
DNA 1: B1 DNA 1 with C26G, G27A, A29G
DNA 2: B1 DNA 2 with T62C, C64T, G65C
RNA: B1 RNA
B15: GAGA (dsDNA)
DNA 1: B1 DNA 1 with C26G, G27A, T28G
DNA 2: B1 DNA 2 with A63C, C64T, G65C
RNA: B1 RNA

Each binder was assayed against dAsCas12a Ultra (Acidaminococcus sp., UniProt U2UMQ6 1-1307, M537R;F870L;D908A;E993A;D1235A) (assay: Spec-seq (native PAGE EMSA with sequencing of bound and unbound); 25 mM Tris-HCl pH 7.4, 150 mM KCl, 5 mM MgCl2, 10% glycerol, 1 mM DTT, 40 ng/uL salmon sperm DNA; 400 nM Cas12a, 480 nM crRNA, 50 nM library, 37 C 1 h; native PAGE at room temperature; high values mean tight binding). Settings: protein: recombinant.

Q: How did the binding signal turn out when B1 was run?
A: Its binding signal is -8.71 lnKA.

Q: B2 was tested. Which binding signal did it give?
A: The binding signal was -8.8 lnKA.

Q: For B3, which binding signal is on record?
A: Its binding signal is -8.92 lnKA.

Q: Which binding signal does the source give for B4 here?
A: The binding signal was -8.53 lnKA.

Q: With B5 as the binder, how does the binding signal read?
A: Its binding signal is -6.65 lnKA.

Q: How did the binding signal turn out when B6 was run?
A: Its binding signal is -8.67 lnKA.

Q: Which binding signal does the source give for B7 here?
A: The binding signal was -8.91 lnKA.

Q: B8 was tested. Which binding signal did it give?
A: The binding signal was -8.92 lnKA.

Q: Which binding signal does the source give for B9 here?
A: The binding signal was -7.49 lnKA.

Q: Which binding signal does the source give for B10 here?
A: Its binding signal is -6.83 lnKA.

Q: With B11 as the binder, how does the binding signal read?
A: Its binding signal is -9 lnKA.

Q: With B12 as the binder, how does the binding signal read?
A: Its binding signal is -8.41 lnKA.

Q: How did the binding signal turn out when B13 was run?
A: The binding signal was -8.54 lnKA.

Q: For B14, which binding signal is on record?
A: Its binding signal is -8.85 lnKA.

Q: For B15, which binding signal is on record?
A: Its binding signal is -8.96 lnKA.

These binders were tested against dAsCas12a E174R (Acidaminococcus sp., UniProt U2UMQ6 1-1307, E174R;D908A;E993A;D1235A) in the same assay as above. Settings: protein: recombinant.

Q: How did the binding signal turn out when B1 was run?
A: Its binding signal is -8.37 lnKA.

Q: For B2, which binding signal is on record?
A: The binding signal was -8.26 lnKA.

Q: Which binding signal does the source give for B3 here?
A: The binding signal was -8.74 lnKA.

Q: How did the binding signal turn out when B4 was run?
A: The binding signal was -6.9 lnKA.

Q: B5 was tested. Which binding signal did it give?
A: The binding signal was -6.48 lnKA.

Q: How did the binding signal turn out when B6 was run?
A: Its binding signal is -8.66 lnKA.

Q: For B8, which binding signal is on record?
A: The binding signal was -8.64 lnKA.

Q: How did the binding signal turn out when B9 was run?
A: The binding signal was -7.49 lnKA.

Q: B10 was tested. Which binding signal did it give?
A: The binding signal was -5.69 lnKA.

Q: B11 was tested. Which binding signal did it give?
A: The binding signal was -8.98 lnKA.

Q: Which binding signal does the source give for B14 here?
A: The binding signal was -8.75 lnKA.

The binders below were run against dAsCas12a S542R (Acidaminococcus sp., UniProt U2UMQ6 1-1307, S542R;D908A;E993A;D1235A) in the same assay as above. Settings: protein: recombinant.

Q: With B1 as the binder, how does the binding signal read?
A: Its binding signal is -8.4 lnKA.

Q: For B2, which binding signal is on record?
A: Its binding signal is -6.35 lnKA.

Q: For B3, which binding signal is on record?
A: The binding signal was -8.17 lnKA.

Q: Which binding signal does the source give for B4 here?
A: Its binding signal is -8.17 lnKA.

Q: Which binding signal does the source give for B5 here?
A: The binding signal was -7.23 lnKA.

Q: Which binding signal does the source give for B6 here?
A: Its binding signal is -4.85 lnKA.

Q: With B7 as the binder, how does the binding signal read?
A: The binding signal was -8.63 lnKA.

Q: With B8 as the binder, how does the binding signal read?
A: The binding signal was -8.47 lnKA.

Q: For B9, which binding signal is on record?
A: The binding signal was -7.86 lnKA.

Q: With B10 as the binder, how does the binding signal read?
A: The binding signal was -7.23 lnKA.

Q: For B11, which binding signal is on record?
A: The binding signal was -8.73 lnKA.

Q: How did the binding signal turn out when B12 was run?
A: Its binding signal is -8.41 lnKA.

Q: For B13, which binding signal is on record?
A: Its binding signal is -8.67 lnKA.

Q: B14 was tested. Which binding signal did it give?
A: The binding signal was -8.25 lnKA.

Q: B15 was tested. Which binding signal did it give?
A: The binding signal was -8.5 lnKA.

These binders were tested against d-enCas12a (Acidaminococcus sp., UniProt U2UMQ6 1-1307, E174R;S542R;K548R;D908A;E993A;D1235A) in the same assay as above. Settings: protein: recombinant.

Q: Which binding signal does the source give for B1 here?
A: Its binding signal is -2.47 lnKA.

Q: Which binding signal does the source give for B2 here?
A: The binding signal was -1.97 lnKA.

Q: With B3 as the binder, how does the binding signal read?
A: The binding signal was -5.56 lnKA.

Q: How did the binding signal turn out when B4 was run?
A: Its binding signal is -3.28 lnKA.

Q: How did the binding signal turn out when B5 was run?
A: The binding signal was -4.98 lnKA.

Q: For B6, which binding signal is on record?
A: Its binding signal is -0.91 lnKA.

Q: Which binding signal does the source give for B7 here?
A: The binding signal was -5.81 lnKA.

Q: How did the binding signal turn out when B8 was run?
A: Its binding signal is -5.62 lnKA.

Q: B9 was tested. Which binding signal did it give?
A: Its binding signal is -5.74 lnKA.

Q: How did the binding signal turn out when B10 was run?
A: The binding signal was -4.92 lnKA.

Q: With B11 as the binder, how does the binding signal read?
A: Its binding signal is -4.4 lnKA.

Q: With B12 as the binder, how does the binding signal read?
A: Its binding signal is -5.63 lnKA.

Q: Which binding signal does the source give for B13 here?
A: The binding signal was -2.67 lnKA.

Q: B14 was tested. Which binding signal did it give?
A: Its binding signal is -4.89 lnKA.

Q: B15 was tested. Which binding signal did it give?
A: The binding signal was -5.82 lnKA.

The binders below were run against d-enCas12a-Ultra (Acidaminococcus sp., UniProt U2UMQ6 1-1307, E174R;S542R;K548R;M537R;F870L;D908A;E993A;D1235A) in the same assay as above. Settings: protein: recombinant.

Q: How did the binding signal turn out when B1 was run?
A: Its binding signal is -0.629 lnKA.

Q: How did the binding signal turn out when B2 was run?
A: The binding signal was -0.439 lnKA.

Q: Which binding signal does the source give for B3 here?
A: The binding signal was -3.21 lnKA.

Q: For B4, which binding signal is on record?
A: Its binding signal is -1.2 lnKA.

Q: B5 was tested. Which binding signal did it give?
A: The binding signal was -1.57 lnKA.

Q: With B6 as the binder, how does the binding signal read?
A: Its binding signal is -0.27 lnKA.

Q: For B7, which binding signal is on record?
A: The binding signal was -3.46 lnKA.

Q: For B8, which binding signal is on record?
A: The binding signal was -3.05 lnKA.

Q: How did the binding signal turn out when B9 was run?
A: Its binding signal is -2.73 lnKA.

Q: With B10 as the binder, how does the binding signal read?
A: Its binding signal is -1.62 lnKA.

Q: Which binding signal does the source give for B11 here?
A: Its binding signal is -1.51 lnKA.

Q: How did the binding signal turn out when B12 was run?
A: Its binding signal is -3.17 lnKA.

Q: With B13 as the binder, how does the binding signal read?
A: Its binding signal is -0.615 lnKA.

Q: With B14 as the binder, how does the binding signal read?
A: Its binding signal is -2.56 lnKA.

Q: For B15, which binding signal is on record?
A: The binding signal was -3.42 lnKA.

What follows are binders tested against dAsCas12a K548R (Acidaminococcus sp., UniProt U2UMQ6 1-1307, K548R;D908A;E993A;D1235A) in the same assay as above. Settings: protein: recombinant.

Q: For B13, which binding signal is on record?
A: The binding signal was -8.4 lnKA.
